Over roughly 25,000 sequences, “ln(normalized median fluorescence intensity)” has its median near 9.3; the highest 2% begin near 10. The list comes from a sample in which the highest values are over-represented; it also holds similar and randomly drawn sequences.

The test concerns PF3D7_0420300 AP2 domain 1 (GST-tagged). Description: gcPBM binding intensity (ln(normalized median fluorescence intensity)); higher = stronger DNA binding. The method, boiled down:
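Binding intensity is defined as the maximum Masliner-normalised natural-log median intensity across replicate spots for either probe orientation. It was measured on an Agilent 4 × 180k array of primer-extended double-stranded 36-bp intergenic genomic probes and negative controls, to which GST-tagged P. falciparum DNA-binding domains made in E. coli were applied for 1 h in 1× PBS with 1% milk, 0.2 mg/ml BSA, 0.5% salmon testes DNA and 0.03% Triton X-100. Detection was by Alexa488 anti-GST antibody and scanning at 488 nm.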
For the sequence “TTTTATAAATCTAAACGTATCTAAATGAATAATTAA [GTGCAC_negctrl_site44]”, the “gcPBM binding intensity (ln)” value turned out to be 8.84.
The value for “AATATTTCTATATGAACATGCAATGTATCTTTTTAT [TGCATGCA_site738]” was 9.13.
The result for “AACTATAAAAATTTTACACACTGTTTTTAAATAATG [CACACA_site5928]” reads 9.4; that for “TTAATTTTTAGAAGAACACACACATATATATTATGA [CACACA_site7969]”, 9.59.
With “TATAAAAATAAAAAAAGTACACATAAAAATATATAT [XGTACX_site5189]”, the “gcPBM binding intensity (ln)” value came out at 9.62.
“TTTTTTTTTTTTTTTTTTTTCTTCATTTAATTTATA [GTGCAC_negctrl_site17]”: the “gcPBM binding intensity (ln)” value is 8.31.
As for “TATGTACACCCATATACACACCTCTATAATATATAT [CACACA_site4563]”, the “gcPBM binding intensity (ln)” value was found to be 9.67.
The result for “TATATATATATATATACACACACACCCATATATATA [CACACA_site8812]” reads 9.94; that for “AAAAAGAAAAAACTTACACACATATATACACCCATG [CACACA_site8079]”, 10.1.
Turning to “GTGTATTTTGTGCGCACACACATGCAAAAAGAAATA [CACACA_site6660]”, the “gcPBM binding intensity (ln)” value is 9.55.
The value for “AAAAAAAAAAAACACACACACACATTCAATATAAAA [CACACA_site40]” was 10; that for “TTAATTATAATTATATGTACGAACTTTTTTTTTTTT [XGTACX_site6586]” was 9.14; that for “GGAAACAAAAAATATATACACACTAATCATAAAAAA [CACACA_site7890]” was 9.52.
For the sequence “AAAAAAAAAAAAAACACACACACAATAGTATATAAA [CACACA_site957]”, the “gcPBM binding intensity (ln)” value worked out at 9.94.
For the sequence “TCTCATAGTAAACACACACACACACCCACATATATA [CACACA_site5034]”, the “gcPBM binding intensity (ln)” value is 10.3.
Consider “AAAAAAAAAAAAAACACACACATACAGACAAAAATG [CACACA_site83]”, for which the “gcPBM binding intensity (ln)” value turned out to be 10.1.
The value for “ATTATGCACGGACACACACACACACCCCTAAAAAAT [CACACA_site5426]” was 10.2; that for “ACCTATTTCAAACACACACACACACTAACAAACATA [CACACA_site8233]” was 10.3.
The value for “CATACATACGGACACACACACATATATATATATATA [CACACA_site5598]” was 9.97; that for “CAAAAAAACAAACACACACACACACCCATATATATA [CACACA_site3653]” was 10.2; that for “TAAATATATAAATACACACAAACATACATATATATA [CACACA_site4050]” was 9.88.
For “AAAAAAAACGAACACACACACATTCAATATAAAACA [CACACA_site6170]”, the “gcPBM binding intensity (ln)” value is 10.2.
The value for “CCTTTATTAAATAAATGTACATATTTTTGTGTTCTT [XGTACX_site2052]” was 9.4.
The value for “AAATTATAAATAATTTGTACATAAAAATTGGTAAAG [XGTACX_site5197]” was 9.07; that for “AAAAAAATTCTTGGCGCACACACTTTAAAAATTAAA [CACACA_site597]” was 9.24.
For “TCTTTTTTTACTTTCTTTTTTTTTTTTTTTTTTTTT [XGTACX_negctrl_site610]”, the “gcPBM binding intensity (ln)” value stood at 9.11.
The result for “AAAAATATGAAGACACAATATAGAAATAAAAATATA [XGTACX_negctrl_site244]” reads 9.44; that for “TAAAAAAGAAAATATATACACACCAAAAAAAAAAAA [CACACA_site3146]”, 9.66.
Regarding “ATAAATATATATTTACGTACATATTATATATATATA [XGTACX_site6172]”, the “gcPBM binding intensity (ln)” value is 9.27.
The result for “CAAACATTTTAATGTACACACACCCACAGACAAACA [CACACA_site5522]” reads 9.78; that for “ATTATATATAAGAAGAGTACTGAATATGTGCAATAT [XGTACX_site4471]”, 9.55.
The value for “TAATGATTATATGACTGTACATTTGTAGGTATAATT [XGTACX_site3373]” was 9.18.
The value for “ATCAACAAAACATACACACACATATAGATTTATATA [CACACA_site7415]” was 10; that for “ATGGCCATAATATAGACACACATATATAAATATATA [CACACA_site2230]” was 9.28; that for ATTATAATTACTCTAGTGCATTATAAATATGAATAA was 8.93.
“ACTATTTTCTTCAAAACATGCACCACATAAACATAA [TGCATGCA_site200]”: the “gcPBM binding intensity (ln)” value was 9.18.
The result for “TGTAATAAATAGTACACACACACATATATATATATT [CACACA_site1388]” reads 9.94.
As to “AACAAAAAAACAAACACACACACACGCATATTTATA [CACACA_site7680]”, the “gcPBM binding intensity (ln)” value is 10.2.
The value for “ATAATATCATCAAACGCACACATACATAAATATATT [CACACA_site5230]” was 9.55; that for “ATTAAACCGTGGGAGCACACACACACACACACACAT [TGCATGCA_negctrl_site72]” was 10.8.
Take “ATAAATATAGGACACACACACATATTATATATATAT [CACACA_site5658]”: the “gcPBM binding intensity (ln)” value is 10.1.
The result for “ACATATACAAGACACACACACAACGTTTTAATAAAT [CACACA_site7017]” reads 10.2; that for “TAGTGTATGATAATATGTACATACATTTATATAATA [XGTACX_site6330]”, 9.11; that for “AAGACACAAAAACACACACACATACATACATACATA [CACACA_site454]”, 9.91.
Take “CACCCACTAATAAACACACACATATATATATATATA [CACACA_site389]”: the “gcPBM binding intensity (ln)” value is 9.62.
As to “TTTTTAATAACACTTTTGAAAAATAAAATAAAATAA [CACACA_negctrl_site821]”, the “gcPBM binding intensity (ln)” value worked out at 8.8.
As to “ATATATATTTATATATGTACATATTTTTGTGTATTT [XGTACX_site1183]”, the “gcPBM binding intensity (ln)” value came to 9.55.
The value for “TATAAGAATAAAAAGGGTACATAAAATAATAATATA [XGTACX_site2355]” was 9.55.
On to “TATACAATCTATATAACACACATATTTATATAAAAT [CACACA_site1797]”, for which the “gcPBM binding intensity (ln)” value was 9.46.
The result for “TAGTAGTTATCACTAACATGCAATAATATTATTTAA [TGCATGCA_site161]” reads 9.08.
The result for “AAAAAAAAAAAATAATGTACATATGTATTTGAGAAA [XGTACX_site3572]” reads 9.23; that for “AAGTACATACATAAAACACACACATATATATATATA [CACACA_site8541]”, 9.59; that for “AAATGAAAGAACAGCACACATATATATTATATATAA [CACACA_site2002]”, 9.63.
The result for “AAATTTGGTGAAGGATGTACTTTACCTAATACTTGT [XGTACX_site4825]” reads 9.21; that for “CAAAAAAAATTATACACACACACACCGATATATATA [CACACA_site4719]”, 10.2; that for “CATACACCCCAACACACACACACACCCATATATAAT [CACACA_site8097]”, 10.4.
For the sequence “AAGTAATTTGTTGACACACACACACGCATACCTATA [CACACA_site7140]”, the “gcPBM binding intensity (ln)” value amounted to 10.2.
Turning to “CAAACCCACCAACACACACACACAAAAATGATTAAA [CACACA_site2432]”, the “gcPBM binding intensity (ln)” value stood at 9.82.
On to “ACTTGTAAGAAACACACACACACACCCATATATATA [CACACA_site796]”, for which the “gcPBM binding intensity (ln)” value was found to be 10.4.
The value for “TATACATACAGACCCACACACAAAAAAAAAAAAAAA [CACACA_site6536]” was 9.38; that for “TGTTACATAAAATGCACACTTTCAAATATGCTAATA [CACACA_site2925]” was 9.05; that for “TAAATATATATATACACACACACCAAAGCAATAGAT [CACACA_site2940]” was 10.3.
With “AACAAATACAGACACACACACACACTAATAAAAAAA [CACACA_site8067]”, the “gcPBM binding intensity (ln)” value turned out to be 10.3.
The result for “ATTAAATAAACCATTACACACTTTTATGTTTTGAAA [CACACA_site1143]” reads 9.3.
The value for “TTTTTTTCACAAAATACACACAATATATTTTATATC [CACACA_site1138]” was 9.25; that for “AATGTGTAGACACGCACACACAAAAAAATATTTATA [CACACA_site7384]” was 9.6.
The value for “AATATAAATAAAAACACACACACACGGATATTTATA [CACACA_site7134]” was 10.3.
As for “CACCCATACAGACATACACACACATATATATTAATA [CACACA_site8077]”, the “gcPBM binding intensity (ln)” value was 9.87.
For the sequence “TACAATATTTTGAGACGTACATATATACATTTACAT [XGTACX_site5880]”, the “gcPBM binding intensity (ln)” value came to 9.24.
The result for “TATATACACGCACATACACACAAATAAAAAAACACC [CACACA_site7578]” reads 9.93; that for “TATAGATACAGATACACACACACACCGACATATATA [CACACA_site5832]”, 10.2.
“TTTAAATACAGACATACACACATACACGCACATATA [CACACA_site6400]”: the “gcPBM binding intensity (ln)” value came out at 9.85.
Consider “TATATTTAATTATTATGTACTTATAATTTTTGAAAG [XGTACX_site8548]”, for which the “gcPBM binding intensity (ln)” value is 8.95.
The value for “TATATATAGAAACACACACACACATATATATATATT [CACACA_site2539]” was 10.1.
Take “TGGTAATACACATACACACACACATACACATATATA [CACACA_site7312]”: the “gcPBM binding intensity (ln)” value was 10.2.
The result for “CAAATACATAGACACACACACATATACATATTTATA [CACACA_site7610]” reads 10; that for “TAAAAAAAAACAGAAACACACATTATTCATATATAT [CACACA_site2049]”, 9.77; that for “ACATATAAAATATATACACACATATAAATACATTAA [CACACA_site3867]”, 9.75.
For the sequence “AAAAAATAAATAAATACACACAAATCTATATTTATA [CACACA_site7243]”, the “gcPBM binding intensity (ln)” value stood at 9.51.
Take “AAAGGGGAGATATGAACACACAAAAAAAAAATATAT [CACACA_site7378]”: the “gcPBM binding intensity (ln)” value stood at 9.58.
The result for “GTAATACACAGACACACACACATACACATATTTATA [CACACA_site7313]” reads 10.
With “CAATCAAAGAAACACACACACACCTAAACATAAAAG [CACACA_site2756]”, the “gcPBM binding intensity (ln)” value amounted to 10.2.
As for “ATTTCATACAGACACACACACAAACAAACATATATA [CACACA_site979]”, the “gcPBM binding intensity (ln)” value is 10.1.
Take “ATATGTTTATTAAATGCATGTCAAGACTTAAGATAT [TGCATGCA_site329]”: the “gcPBM binding intensity (ln)” value amounted to 9.24.
“ATTTAACATATAAAATGTACATATATATATATATTT [XGTACX_site2525]”: the “gcPBM binding intensity (ln)” value is 9.25.
The result for “ATTATAAGAAGGGGGGGTACATAAATATAAATGTAT [XGTACX_site5624]” reads 10.3.
The result for “AAAAAAAACAGACACACACACAAATATATAAAAATA [CACACA_site1172]” reads 10; that for “AGATATCTTGTGAAATAAAAAAAATAATTGCTTATA [CACACA_negctrl_site798]”, 8.94.
The value for “GTATCAAAAGAATACACACACACATACAGATATATA [CACACA_site5975]” was 10.1; that for “TCATTCATATGTTACACACACACACGCACATAAAAA [CACACA_site7514]” was 10.3.

The values above are taken from the supplement of paper PMC11417369.
